# Shn3 3UTR inh: reduction of Shn3 3'UTR firefly luciferase signal, primary screen, Schnurri-3 inhibitor project, cell-based, Clone20 osteoblasts, set 2; Clone20 osteoblast Shn3 3'UTR firefly luciferase, 24 h; inhibition, % at 12.5 µM; actives 0.52% (n = 360,000); AID 588674, 2011;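 active = mean inhibition of at least 75% with every replicate also reaching 75%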;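 note: 0% = median of neutral control wells and 100% = pilot-screen positive control compound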
# H9c2 TAG inh: inhibitors of triacylglycerol accumulation, primary screen, cell-based, uHTS, fluorescence, H9c2; H9c2 cells, Nile Red lipid (TAG) fluorescence; cells loaded with 200 µM oleic acid; actives 0.66% (n = 230,000); inhibition, % at 12.5 µM; AID 651582, 2012;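 active = pattern-corrected inhibition of lipid staining of at least 50% with the nuclear-stain viability signal not falling by more than 50%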;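 note: 0% = DMSO wells and 100% = triacsin C control wells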
# aSyn 5UTR inh: MLPCN primary screen, SNCA 5' untranslated region | inhibition, % (tested at 7.5 µM) | alpha-synuclein 5'UTR reporter, inhibitor activity | actives 0.82% (n = 300,000); in the data active = inhibition above about 60%;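 note: H4 neuroglioblastoma cells stably carrying SNCA 5'UTR luciferase fusion; 0% = DMSO wells and 100% = positive control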
# 697 NFkB inh: inhibitors of PMA/ionomycin-induced NF-kB reporter, 697 cells, primary screen, B-cell NF-kB inhibitor project, cell-based, luminescence, uHTS. 697 B-cell NF-kB luciferase reporter, 16 h. inhibition, % at 4 µM. actives 0.33% (n = 330,000). AID 435022, 2010; in the data active = inhibition above about 35%
# Jurkat NFkB inh: inhibitors of induced NF-kB luciferase reporter, primary screen, TCR NF-kB activation inhibitor project, cell-based, luminescence, uHTS. Jurkat, PMA/ionomycin-induced NF-kB luciferase reporter. inhibition, % at 4 µM. actives 0.53% (n = 330,000). AID 435003, 2010; in the data active = inhibition above about 50%
# Gli-Sufu antag: Gli-Sufu pathway antagonists, primary screen, luciferase luminescence, Sufu-KO-LIGHT cells, uHTS; Sufu-KO-LIGHT fibroblasts, Gli luciferase reporter luminescence; inhibition, % at 5 µM; actives 0.74% (n = 340,000); AID 588413, 2011;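 active = inhibition above about 55%, limit read from the data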;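 note: 0% = DMSO-treated cells and 100% = wells with medium but no cells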
# 697 NFkB conf: PMA/ionomycin-induced NF-kB reporter inhibitors, 697 retest, confirmation, B-cell NF-kB inhibitor project, cell-based, luminescence, single concentration. shares compounds with 697 NFkB inh. 697 B-cell NF-kB luciferase, 16 h. inhibition, % at 4 µM. actives 35% (n = 2,000). AID 449746, 2010; in the data active = inhibition mostly above about 28%, no sharp cut-off; inactive = mostly below about 22%
# * hit, by the source's call; i = inactive; ? = inconclusive; . = no result given. This is a sample that favours compounds with a hit; in the whole collection about 2.3% have one here.
SMILES,Shn3 3UTR inh,H9c2 TAG inh,aSyn 5UTR inh,697 NFkB inh,Jurkat NFkB inh,Gli-Sufu antag,697 NFkB conf
CCc1nc(N=Nc2c(O)[nH]c3ccccc23)c2c3c(sc2n1)CCC3,10.8,.,43.5,37.2*,1.9,.,6.8
COc1ccc(C(=O)Nc2ccccc2C(=O)NCc2ccco2)cc1OC,11.9,.,26.7,37.1*,13.4,-8.5,31.2*
O=[N+]([O-])c1ccc(O)c(-c2cc(C(F)(F)F)nc(-c3ccccc3)n2)c1,90.3*,.,90.1*,i,44.6,87.9*,-459.8
COc1cccc(/C=C2/SC(=S)N(CCCC(=O)Nc3ccc(O)cc3)C2=O)c1,28.5,31.5,49.6,79.6*,-8.0,48.6,74.4*
CCOCCCNC(=O)c1ccc(Cn2c(=S)[nH]c3c([nH]c4ccc(OC)cc43)c2=O)cc1,-13.3,34.8,24.8,20.1,-2.5,2.5,.
Cc1ccc(C2=NN(C(=O)CSc3nc4ncc(Cl)cc4[nH]3)C(c3ccco3)C2)cc1 (stereo not drawn),-17.3,4.5,-25.0,-31.7,-20.4,2.9,.
COc1ccc(OC)c(N/C(C)=C/C(=O)c2ccccc2)c1,-51.0,.,-112.7,-91.5,-120.3,-77.9,.
CCNc1nc(SC(C)C(=O)Nc2ccccc2)nc(N2CCOCC2)n1 (stereo not drawn),12.5,30.7,25.5,-12.1,2.4,-1.1,.
CN(C(=O)c1cccc(Br)c1)C1CCS(=O)(=O)C1 (stereo not drawn),-9.0,-11.1,1.0,-15.0,-4.2,0.1,.
c1ccc(-c2nc3cnccn3c2Nc2ccc3c(c2)OCCO3)cc1,-18.9,-5.5,9.5,-3.4,-1.5,8.7,.
COc1ccc(Cl)cc1-c1nc(SCC(=O)N(C)CCC#N)n[nH]1,-2.3,20.7,-4.1,0.8,-9.4,-12.8,.
CCN(CC)CCCN=Cc1c(-c2ccccc2)[nH]n(-c2nc3ccccc3s2)c1=O,-4.4,-6.8,8.6,40.1*,6.9,3.5,42.1*
CCOc1ccc(CNCCCSc2ncccn2)cc1,3.8,-2.7,1.4,0.2,-1.0,15.8,.
Cc1c(NC(=O)/C=C/c2cn(-c3ccccc3)nc2-c2ccccc2)c(=O)n(-c2ccccc2)n1C,3.6,6.8,35.4,35.5*,17.7,-9.6,28.4*
Cc1ccc[n+](CC(=O)c2ccc(-c3ccccc3)cc2)c1,9.7,.,-5.2,-11.0,-3.9,4.3,.
CCOc1ccc2nc(NC(=O)c3ccccn3)sc2c1,64.9,50.9*,79.9*,-459.0,-68.2,-4.6,-257.1
Cc1ccsc1/C=C1\CCc2ccccc2C1=O,-13.4,-4.5,-165.4,-342.1,-141.1,-86.0,-299.4
O=C(c1cc(-c2ccccc2O)on1)N1CCCCCC1,-94.4,.,-140.1,-34.4,-60.5,-26.2,.
Cn1c(=N)n(CC(=O)c2ccccc2)c2ccccc21,15.3,10.5,89.8*,-286.9,-37.4,-61.8,-258.9
Cc1ccc(Cl)cc1NC(=O)CSc1sc2c(O)cc(=O)[nH]c2c1C#N,-15.8,.,16.9,5.3,9.8,31.5,.
CC(=O)c1c(C)[nH]c(C(=O)OCCOc2ccccc2)c1C,52.0,-39.3,66.8*,-253.4,-141.4,-77.2,-401.7
COc1cccc(/C=C/C(=O)NNC(=O)c2ccccc2)c1OC,14.9,-4.7,.,-53.6,-49.6,-54.5,.
COc1cc(=O)n(C)c2cc(N(C)C)ccc12,-14.8,16.5,-24.1,36.1*,10.4,-6.7,5.8
Cc1ccc(CSCC(=O)Nc2ccccc2C(=O)O)cc1,-64.4,3.8,-93.8,i,-24.7,-52.7,-393.6
COc1cc(SC)ccc1C(=O)Nc1ccc(Br)cn1,75.4,-34.7,100.8*,-320.8,-86.6,20.0,-452.2
SMILES,Shn3 3UTR inh,H9c2 TAG inh,aSyn 5UTR inh,697 NFkB inh,Jurkat NFkB inh,Gli-Sufu antag,697 NFkB conf
NC(=S)N=Nc1c(O)n(CCCl)c2ccc(Br)cc12,19.4,17.8,32.1,11.7,-1.3,-2.9,.
COc1cc(C2C(C#N)=C(N)Oc3cc(N)ccc32)cc(OC)c1OC (stereo not drawn),0.4,65.0*,.,39.4*,44.6,55.5*,44.7*
CC1(C)Cc2c(sc(NC(=O)Cc3ccccc3)c2C#N)CO1,4.0,-10.9,-9.6,41.2*,19.0,9.7,23.2
O=C(Oc1cccc(/C=N/Nc2nc(Nc3ccccc3)nc(N3CCOCC3)n2)c1)c1ccco1,9.3,132.3,-22.2,43.4*,-76.3,19.1,49.3*
O=c1c2c(-c3cccs3)csc2ncn1-c1ccc(Br)cc1,19.8,-30.9,23.4,7.2,3.7,1.4,.
CC1=C(C(=O)N(C)C)CC(CC(=O)NCCCN(C)C)C(=O)N1Cc1ccc(C(C)(C)C)cc1 (stereo not drawn),-9.4,14.3,.,.,.,.,.
CCCCC(=O)Nc1cc2nn(-c3ccc(OC)cc3)nc2cc1C,-44.8,.,-67.2,-170.2,-119.5,-66.3,.
CC(=C/c1ccco1)/C=N/NC(=O)CSc1nnc(SCc2ccc(C)cc2)s1,-11.8,-15.8,34.3,52.1*,-1.9,-17.9,49.6*
CCOc1ccc2nc(NC(=O)c3ccco3)sc2c1,-3.1,-5.3,12.5,-327.2,-111.7,.,-288.1
Cc1ccccc1CN(C)CCS(=O)(=O)c1cc(Cl)ccc1Cl,-2.5,.,-23.5,35.9*,-9.1,-1.2,2.7
Cc1ccccc1-c1cc(=O)c2ccccc2o1,-1.4,.,.,-9.9,7.8,-2.4,.
CC1CCc2c(sc3ncn(CC(=O)N=Nc4c(O)[nH]c5ccccc45)c(=O)c23)C1 (stereo not drawn),2.7,-2.7,28.6,23.0,9.2,-10.2,.
COC(=O)COc1cccc2c(=O)n(CC(=O)N3CCCCC3)ccc12,4.3,2.3,9.6,43.4*,-6.2,0.3,5.5
O=C(Nc1nccs1)c1sc2ccccc2c1Cl,-10.1,-2.8,?,-352.3,-114.9,11.5,-326.2
Cn1nc(-c2ccc(N3CCOCC3)c(NS(=O)(=O)c3ccccc3)c2)c2ccccc2c1=O,-6.0,.,7.2,60.9*,16.3,8.9,33.3*
COC(=O)c1ccc(-c2nc(O)c(C)s2)cc1,-3.2,.,-12.4,-1.1,7.1,-8.4,.
COc1ccc(/C=C2\SC(=O)N(CCCC(=O)Nc3ccc(C(=O)O)cc3)C2=O)cc1OC,-2.4,20.0,73.4*,62.3*,14.1,-1.8,70.8*
Clc1ccc(CN2C3=NCCN3c3ccccc32)cc1Cl,28.0,.,14.4,-12.2,-6.2,10.9,.
